A selection: hits, their analogues and other compounds. The true share with any hit is near 8%.
Marburg entry inh: Marburg virus entry inhibition | Marburg virus pseudotyped entry inhibition, cell reporter | Potency, µM (highest dose often 37.8 µM), for inactives: at the top dose activity change, negative = inhibition, most hits filed as inhibitors | hit rate 1.8% among 300,000 | AID 540276; calls by dose curve; tested in HEK293 cells; note: potency is the fitted concentration of half-maximal effect; % is set by controls: 0 for no effect and ±100 for the full control effect
Lassa entry inh: blocks Lassa virus binding to or entry into cells; Lassa virus pseudotype entry inhibition, cell reporter; Potency, µM (series often up to 37.9 µM), for inactives: at the top dose activity change, negative = inhibition, hits mostly inhibitors; hit rate 1.2% among 300,000; calls by dose curve; tested in HEK293 cells; note: potency is the fitted concentration of half-maximal effect; % is set by controls: 0 for no effect and ±100 for the full control effect; nearly all actives have a fitted effect of over 50% in size
HCMV antiviral: inhibitors of human cytomegalovirus; hit rate 4.5% among 410,000; activity change, negative = inhibition, % at 57.5 µM; AID 1259415; HFF cells, HCMV-luciferase reporter, 72 h; stronger effect = lower value; in the data active = activity change below about -60%; inconclusive = no clear call, values can overlap the other calls; inactive = above about -39%; note: % is set by controls: 0 for no effect and ±100 for the full control effect
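Steps: HFFs plated, 16 h 37C; compounds added; HCMV-luciferase added to MOI 1 PFU/cell; 72 h 37C; OneGlo reagent, 5 min room temperature; luminescence read, normalized to controls.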
SARS PLP yeast: SARS-CoV PLP inhibition in yeast; S. cerevisiae expressing SARS-CoV PLpro, growth rescue; Potency, µM (top dose mostly 32.9 µM), without a hit: at the top dose activity, positive = growth rescue, usual class: activators; hit rate 0.19% among 330,000; AID 485353; calls by dose curve; note: potency is the fitted concentration of half-maximal effect; 0% is about no effect; nearly all actives have a fitted effect of over 55% in size
HCV inhibitor: blocks hepatitis C virus; hit rate 3.4% among 340,000; Huh7.5.1 HCVcc-Cre infection, luciferase reporter, 44 h; AID 651820; Potency, µM (series often up to 41.8 µM), for the others: at the highest dose activity change, negative = inhibition, hits mostly inhibitors; active = well fitted inhibition curve with a large enough effect; inconclusive = small, poorly fitted or top-dose-only effect, or another doubt; inactive = no such curve, though single readings can be large or run the other way; note: potency is the fitted concentration of half-maximal effect; % is set by controls: 0 for no effect and ±100 for the full control effect
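After 44 h co-culture of compound, cells and HCVcc-Cre (~0.5 moi), substrate is added for 15 min at room temperature and luciferase measured over 15 sec. Cells were seeded at 1,000/well and pre-cultured 4 h.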
FMDV antiviral: blocks foot and mouth disease virus; hit rate 1.2% among 410,000; AID 1159524; Potency, µM (series often up to 57.9 µM), for inactives: top-dose activity change, negative = inhibition, hits mostly inhibitors; FMDV antiviral cell-based qHTS; calls by dose curve; tested in HEK293T cells; note: read-out not given here; potency is the fitted concentration of half-maximal effect; % is set by controls: 0 for no effect and ±100 for the full control effect; nearly all actives have a fitted effect of over 45% in size
* marks the source's active call; other numbers are inactive results; ? = inconclusive; · = no result shown; [ ] = another dose, or the depositor's remark.

SMILES	Marburg entry inh	Lassa entry inh	HCMV antiviral	SARS PLP yeast	HCV inhibitor	FMDV antiviral
O=C(CCc1ccc(O)cc1)c1c(O)cc(O)cc1O	?	?	-14	8%	-22%[8.37 µM]	2%
COc1cc(/C=C/C(=O)Nc2ccc(OC)c(S(=O)(=O)N3CCOCC3)c2)ccc1OC(F)F	?	13µM*	-86*	2%	0.25µM*	?
Cc1ccc(C(=O)Nc2ccc3nccnc3c2)cc1	?	?	-10	-13%	3%	-18%
O=C(N/N=C/c1c(O)ccc2ccccc12)c1cccnc1	?	?	-98*	-9%	5µM*	14%
Cn1cccc1/C=C1\SC(=Nc2ccccc2)NC1=O	·	·	2	-1%	7.9µM*	60%
Cc1cccn2c(=O)c(/C=C(\C#N)C(N)=O)c(N3CCN(Cc4ccc5c(c4)OCO5)CC3)nc12	-3%	-2%	-80*	9%	?	?
CC1(OC(=O)C2CCCC2)C(=O)C=C2C=C(c3ccsc3)N(c3cccc(C#N)c3)C=C2C1=O (stereo not drawn)	11%[14.2 µM]	·	·	·	·	·
COc1ccccc1Oc1ccc2c(c1)C(=O)N(c1cccc3ncccc13)C2=O	?	-12%	-19	-15%	?	20µM*
CCN(CC)S(=O)(=O)c1cccc(C(=O)N/N=C/c2ccc([N+](=O)[O-])o2)c1	?	?	-61*	6%	?	?
C=CCn1cnc2c(c1=O)c1nc3ccccc3nc1n2-c1ccc(C)cc1	·	·	-22	10%	24%	·
CC(/C=N/NC(=O)c1cc(-c2ccccc2)nc2ccccc12)=C\c1ccco1	?	?	-24	-1%	-24%	0%
COc1cc2c(cc1OC)C(COc1cccc(C(F)(F)F)c1)NCC2 (stereo not drawn)	·	·	-71*	-3%	?	?
CCC[C@H]1[C@@H](NC(=O)Nc2ccc(C(C)C)cc2)CC[C@@]23CCCN2C(=O)CCC[C@@H]13	·	·	10	·	·	·
O=C1N2c3ccccc3CCc3cccc(c32)C1(O)C(F)(F)F (stereo not drawn)	?	-20%	-61*	-17%	-22%	?
COc1ccc(NC(=O)c2c(C)oc3ccc(O)c(CN4CCCCCC4)c23)cc1	?	?	-67*	·	·	-11%
O=C(CSc1nc2ccccc2c(=O)n1Cc1ccco1)NCc1ccco1	-27%	-8%	4	3%	10µM*	·
COc1ccc(OC)c(-c2cc(C(=O)Nc3ccccc3C(N)=O)c3ccccc3n2)c1	·	·	10	·	10µM*	?
COc1cc(CN2CCC(N3CCC(C(=O)N4CCCC4)CC3)CC2)cc2c1OCO2	?	-14%[46.1 µM]	45	0%	10µM*	-9%
CC1=CC(C)(C)N2C(=O)C(=O)c3cc(OC(=O)c4ccco4)cc1c32	-27%[46.1 µM]	?	-88*	-5%	18%	6%
COc1cc(=O)n2c(c1C(=O)NCc1ccco1)CCN(C(=O)c1ccc(C)c(C)c1)CC2	·	·	·	·	·	-11%
Cc1ccccc1N(C(=O)CCC(=O)Nc1ccccn1)C(C(=O)NC(C)C)c1ccc(O)cc1 (stereo not drawn)	7.1µM*	-3%	109	-5%	7%	0%
COc1ccc(OC)c(Nc2cc(C)nc3nc(C)nn23)c1	·	·	34	0%	?	-29%
O=C(CSc1ncnc2c1cnn2-c1ccccc1Cl)N1CCN(C(=O)c2ccco2)CC1	-23%[46.1 µM]	?	24	-4%	-25%	35µM*
O=C(NN=Cc1ccc(N(CCCl)CCCl)cc1)c1cc(=O)[nH]c(=O)[nH]1	?	?	15	·	-14%	-18%
C=CC[C@H](CC(=O)N(CCO)Cc1ccccc1)C(=O)N[C@@H](COC(=O)[C@H](CC=C)CC(=O)OC(C)(C)C)Cc1c[nH]c2ccccc12	·	·	53	2%	?	?
SMILES	Marburg entry inh	Lassa entry inh	HCMV antiviral	SARS PLP yeast	HCV inhibitor	FMDV antiviral
CCc1ccc(NC(=O)CSc2nc3c([nH]c4ccccc43)c(=O)n2C)cc1	·	7%[46.1 µM]	55	·	·	22%
Cc1ccn2c(c1)nc(=O)c1cc(S(=O)(=O)N3CCCCC3)c(Cl)cc12	-7%[46.1 µM]	9%[46.1 µM]	1	·	·	-25%
COc1cc(C2OC(=O)c3c2ccc(OC)c3OC)ccc1O (stereo not drawn)	·	·	·	6%	·	·
O=[N+]([O-])c1cc(/C=N/N/C(=N/c2ccccn2)c2ccccn2)ccc1O	?	-22%	-83*	-2%	?	31%
CC(C)[C@H](NC(=O)OCc1ccccc1)C(=O)N[C@H](C=O)Cc1ccccc1	0.65µM*	7%	·	·	·	8%
Cc1c(C(=O)Nc2ccc(F)c(F)c2)oc2ccc(S(=O)(=O)N3CCCCC3)cc12	?	16%[46.1 µM]	-20	-1%	6.3µM*	14µM*
COc1cc(CNC(C)c2ccccc2)cc(Cl)c1OCC(=O)Nc1ccccc1 (stereo not drawn)	·	·	-39	-1%	11µM*	?
Cc1cc(C)c(NC(=O)CSc2nc(C)cc(C)c2C#N)c(C)c1	1%[46.1 µM]	3%[46.1 µM]	-6	·	·	-12%
COc1ccc(-c2nc3ccc(NS(=O)(=O)c4ccc(Cl)cc4)cc3o2)cc1	2%[46.1 µM]	-5%[46.1 µM]	-4	·	·	21%
COc1cccc(-n2cc(C(=O)Nc3cc(OC)c(OC)c(OC)c3)c3ccccc3c2=O)c1	·	?	61	·	·	-16%
CCOC(=O)c1noc2nc(C)n(CC(=O)Nc3cccc(OC)c3)c(=O)c12	·	?	-16	·	·	-8%
O=C(CN1CCOCC1)N/N=C/c1c(O)ccc2ccccc12	?	11µM*	48	-2%	?	-5%
CCc1nn2c(=O)cc(COC(=O)c3cccc(NC(=O)c4ccccc4C)c3)nc2s1	·	?	29	·	·	-2%
O=C(Nc1ccccc1)N(Cc1cccs1)c1ccc(F)cc1	?	-10%[46.1 µM]	-3	·	·	-14%
CCc1ccc(NC(=O)C2CCN(S(=O)(=O)c3c(C)noc3/C=C\c3ccc(OC)cc3)CC2)cc1	?	29%[46.1 µM]	-32	·	·	?
COc1ccc(-c2nnc(C3CCN(C(=O)c4ccccc4F)CC3)o2)cc1	11%[46.1 µM]	10%[46.1 µM]	-105*	·	·	?
O=C(/C=C/c1ccc([N+](=O)[O-])cc1)Nc1ncc([N+](=O)[O-])s1	5.8µM*	?	-113*	-5%	11µM*	-72%

Screens from PubChem.
